From PubChem
Vaccinia Venus: qHTS for Stage-Specific Inhibitors of Vaccinia Orthopoxvirus: Venus Reporter Primary qHTS; Vaccinia virus Venus reporter expression, fluorescence; Potency, µM (doses to about 36.5 µM), without a hit: at the highest dose activity change, negative = inhibition, usual class: inhibitors; hit rate 0.46% among 330,000; AID 720580, 2013; calls by dose curve; tested in A549 cells; further: nearly all actives have a fitted effect of over 30% in size
Pf growth 96h: Primary qHTS for delayed death inhibitors of the malarial parasite plastid, 96 hour incubation; P. falciparum luciferase reporter growth, 96 h; Potency, µM (highest dose often 28.7 µM), without a hit: top-dose activity change, negative = inhibition, usual class: inhibitors; hit rate 6.9% among 320,000
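Plates of compound plus infected erythrocytes (2% hematocrit, 0.05% parasitemia final) incubate 96 hours, 37 C, 5% CO2. Detection reagent added; reduced luminescence from the parasites' luciferase reporter flags inhibition.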
Vaccinia mCherry: qHTS for Stage-Specific Inhibitors of Vaccinia Orthopoxvirus: mCherry Reporter Primary qHTS. hit rate 0.63% among 310,000. Vaccinia virus mCherry reporter infection, fluorescence. AID 720579, 2013. Potency, µM (series often up to 36.5 µM), for the others: at the highest dose activity change, negative = inhibition, actives largely listed as inhibitors; calls by dose curve; tested in A549 cells; further: nearly all actives have a fitted effect of over 35% in size
Pf growth 48h: Primary qHTS for delayed death inhibitors of the malarial parasite plastid, 48 hour incubation; P. falciparum luciferase growth in erythrocytes, 48 h; Potency, µM (doses to about 28.7 µM), for inactives: at the top dose activity change, negative = inhibition, hits mostly inhibitors; hit rate 5.9% among 310,000; AID 504832, 2011
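Luminescence readout; reporter = integrated firefly luciferase in P. falciparum. RBC culture at 2% hematocrit, 0.1% parasitemia final, 37 C/5% CO2; decreased signal taken as growth inhibition.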
AMA1 RON2 block: qHTS for Inhibitors of AMA1-RON; Towards Development of Antimalarial Drug Lead: Primary Screen; AlphaScreen AMA1-biotinylated RON2 peptide binding; Plasmodium falciparum AMA1 (3D7) - RON2 peptide interaction; Potency, µM (highest dose often 58.2 µM), without a hit: at the highest dose activity change, negative = inhibition, actives largely listed as inhibitors; hit rate 0.2% among 360,000;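 further: 0% = vehicle wells and -100% = peptide control; nearly all actives have a fitted effect of over 45% in size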
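AMA1 (3D7) with his tag at 25 nM final met compounds first, then biotinylated RON2 peptide at 25 nM; detection used donor plus acceptor beads, 10 µg/mL apiece, read by AlphaScreen after 30 min at room temperature.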
Numbers without * were called inactive; i = inactive; ? = inconclusive; · = no result given; [ ] = another dose, or the depositor's remark. Rows were chosen to be rich in hits. Some 8.7% of all compounds tested hit in one or more screens of this group. Unless noted, the call rests on the fitted dose curve; in most records, active means well fitted curve in the direction sought with a large enough effect; inconclusive means small, poorly fitted or top-dose-only effect, or another doubt; inactive means no such curve, though single readings can be large; an effect the other way counts as inactive or inconclusive. Unless noted, on the % scale 0 is the no-effect control and ±100 the full control effect; potency means the concentration at half of the fitted maximal effect.

SMILES	Vaccinia Venus	Pf growth 96h	Vaccinia mCherry	Pf growth 48h	AMA1 RON2 block
CCN1CCN(C(=O)CN(CC)S(=O)(=O)c2ccc(F)cc2)CC1	-3.3%	3.29µM*	i	-6.7%	14.8%
CCOc1cccc(CNC(=O)c2ccc(N3CCCC3)c(NC(=O)NCc3ccc(F)cc3)c2)c1	-12.0%	·	-10.4%	·	·
Cn1c2ccccc2c(=O)c2c(=O)n(C3CCCCCC3)c(C3CCCCC3)nc21	-12.6%	10.4µM*	i	8.28µM*	5.6%[11.6 µM]
Cc1ccc(NC(=O)CSc2nnc(-c3ccccc3)n2C)cc1	-13.7%	·	-10.5%	·	·
CS(=O)(=O)N(CC(=O)N1CCCC1)Cc1ccc(F)cc1	·	?	·	42.1%	-4.1%
S=C1NCN(C2CCCCC2)CN1CCc1ccccc1	-13.5%	1.85µM*	-24.5%	4.65µM*	-1.6%
OC(c1ccccc1)c1nc2ccccc2n1Cc1c(F)cccc1Cl (stereo not given)	-6.2%	·	-12.4%	·	·
COc1ccc(/C=N/NC(=S)Nc2cc(S(=O)(=O)N3CCOCC3)ccc2N2CCOCC2)cc1O	?	?	-26.1%	?	55.5%
Cc1cc(C)cc(NC(=O)C(=O)NCC(c2ccc3c(c2)OCO3)N2CCOCC2)c1 (stereo not given)	-7.9%	·	-8.4%	·	·
Cc1c(-c2nc(-c3ccc4c(c3)OCO4)no2)nnn1-c1ccc(C(C)C)cc1	-2.2%[7.34 µM]	·	-9.5%[7.34 µM]	·	·
COc1ccccc1NC(=O)C1CCC(CNc2c(N3CCCCC3)c(=O)c2=O)CC1 (stereo not given)	·	0.1%	·	33.9%	-7.3%
COc1cccc(CNC(=O)c2c(OC)cc(=O)n3c2CCN(C(=O)c2csc(C)n2)CC3)c1	-10.1%	·	-14.6%	·	·
Cc1ccc2nc3c(cc(C(N)=S)c(=N)n3CCCOC(C)C)c(=O)n2c1	·	1.47µM*	·	11.7µM*	3.7%
O=C(Nc1ccc2nn(-c3ccccc3)nc2c1)c1ccc(-c2cccc(Cl)c2)o1	?	·	-27.3%	·	·
Cc1ccc(CNC(=O)c2cc3sccc3n2Cc2ccc(Cl)cc2)cc1	0.4%	·	-3.1%	·	·
CN1C(=O)/C(=C\N2CCc3ccccc32)C(=O)NC1=S	32.1%	9.28µM*	0.1%	24.1%	7.6%[2.32 µM]
COc1cccc(CNC(=O)c2ccc(Cl)c(S(=O)(=O)N3CCOCC3)c2)c1	·	6.57µM*	·	8.28µM*	6.5%
CC[C@@]1([C@@H]2O[C@@H]([C@H]3O[C@@](O)(CO)[C@H](C)C[C@@H]3C)C[C@@H]2C)CC[C@H]([C@]2(C)CC[C@]3(C[C@H](O)[C@@H](C)[C@@H]([C@@H](C)[C@@H](OC)[C@H](C)C(=O)O)O3)O2)O1 (stereo in doubt)	?	·	i	·	·
OCCC1CN(Cc2cc(F)ccc2F)CCN1CCCc1ccccc1 (stereo not given)	·	13.1µM*	·	?	1.8%
COCCNC(=O)c1c(N)sc2c1CCCC2	·	?	·	9.28µM*	·
O=c1[nH]c(=O)n(Cc2ccco2)c2c1C(C(F)(F)F)(C(F)(F)F)N=C(CCc1ccccc1)N2	·	2.33µM*	·	?	-4.0%
COC(=O)C1=C(c2ccc(F)cc2OCc2ccccc2)C[C@@H]2CC[C@H]1N2C(=O)NCc1ccc(N(C)C)cc1	?	?	-7.7%	11.7µM*	?
Cc1cccc(C)c1NC(=O)CCCCCC1NC(=O)NC1C (stereo not given)	2.0%	34.2%	i	15.8%	-13.2%
C=CCC[C@@H](Cc1ccc(F)cc1)C(=O)OC[C@@H](Cc1c[nH]c2ccccc12)NC(=O)[C@H](CC=C)CC(=O)N(CCO)Cc1ccccc1	14.1µM*	·	?	·	-11.2%
CCOc1ccc(-n2c(Cc3cc(=O)[nH]c(=O)[nH]3)nnc2SC(C)C(=O)OC)cc1 (stereo not given)	·	9.28µM*	·	·	·
COc1ccc(S(=O)(=O)Nc2cc(C(=O)NCCC(C)C)ccc2N2CCOCC2)cc1	·	?	·	8.28µM*	22.6%
COc1ccc(S(=O)(=O)N2CCCCC2)cc1NC(=O)Cc1c[nH]c2ccccc12	-7.2%	8.28µM*	-7.2%	?	-8.2%
